Data on 39 molecules can be found in the supplement of paper PMC12669032.

Values without a mark were called inactive.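 Rule for the calls: active = AUC reduced over 20% with Padj below 0.05 in at least 2 of 3 replicates; inactive = otherwise.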

The subject of the assay is Bacteroides thetaiotaomicron. In words: growth AUC relative to DMSO control (median of replicates) (fraction); higher = more growth (less inhibition), active = hit call of the paper. As to conditions: 20 µM; 24 h. The essentials:
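Gut bacterial monocultures were grown anaerobically at 37 °C in mGAM, starting at OD600 0.05, with 20 µM compound (1% DMSO) in round-bottom 96-well plates under pierced gas-permeable seals. OD600 was read hourly for 24 h. Area under the growth curve (minimum OD set to 0) was normalised to the plate median of DMSO controls, or to row and column medians on the industrial chemical plate. The value is the median of three biological replicates grown on separate days.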
As to `CCC(C)(c1ccc(O)cc1)c1ccc(O)cc1`, the “growth AUC” value is 0.973.

Turning to `C[n+]1ccc(-c2cc[n+](C)cc2)cc1.O.[Cl-].[Cl-]`, the “growth AUC” value is 0.996.

Regarding `C=CCC1=C(C)C(OC(=O)C2C(C=C(C)C)C2(C)C)CC1=O` (mixture of isomers), the “growth AUC” value was 0.972.

In the case of `CCOP(=S)(OCC)SCS(=O)CC` (centres undefined), the “growth AUC” value is 1.02.

For `CC1=C(C(=O)Nc2ccccc2)SCCO1`, the “growth AUC” value is 1.04.

With `CC(C)Nc1nc(Cl)nc(NC(C)C)n1`, the “growth AUC” value is 0.96.

Turning to `CNC(=O)Oc1cc(C)cc(C(C)C)c1`, the “growth AUC” value was 0.967.

As for `C=CCN(CC=C)C(=O)C(Cl)Cl`, the “growth AUC” value was 0.99.

Regarding `CCS(=O)Cc1ccccc1OC(=O)NC` (centres undefined), the “growth AUC” value is 1.

Regarding `CNC1=C(c2cccc(C(F)(F)F)c2)C(=O)C(c2ccccc2)O1` (centres undefined), the “growth AUC” value was 0.986.

In the case of `CC/C(=N\OC/C=C/Cl)C1=C(O)CC(C2CCOCC2)CC1=O` (centres undefined), the “growth AUC” value was 1.02.

Regarding `CC(COc1ccc(Oc2ccccc2)cc1)Oc1ccccn1` (centres undefined), the “growth AUC” value is 0.993.

Regarding `COCCOC(=O)C(C#N)(C(=O)c1ccccc1C(F)(F)F)c1ccc(C(C)(C)C)cc1` (centres undefined), the “growth AUC” value was 1.01.

As to `O=c1oc2ccccc2c(O)c1C1CC(c2ccc(OCc3ccc(C(F)(F)F)cc3)cc2)Cc2ccccc21` (mixture of isomers), the “growth AUC” value is 0.97.

Consider `CN(C)C1CSSSC1.O=C(O)C(=O)O`, for which the “growth AUC” value is 1.07.

In the case of `OC(c1ccc(Cl)cc1)(c1ccc(Cl)cc1)C(Cl)(Cl)Cl`, the “growth AUC” value was 0.379 (active).

Take `Cc1cc(C2CC2)nc(Nc2ccccc2)n1`: the “growth AUC” value was 0.903.

In the case of `CCC(CC)Nc1c([N+](=O)[O-])cc(C)c(C)c1[N+](=O)[O-]`, the “growth AUC” value is 0.96.

On to `CCCSC(=O)N(CCC)CCC`, for which the “growth AUC” value is 1.01.

Take `C[C@@H](Oc1ccc(Cl)cc1Cl)C(=O)O`: the “growth AUC” value was 1.

As to `CCOP(=S)(OCC)Oc1cc(-c2ccccc2)on1`, the “growth AUC” value is 0.956.

In the case of `O=C(O)c1cc(Cl)ccc1Cl`, the “growth AUC” value was 1.

On to `OCC(O)CCl` (centres undefined), for which the “growth AUC” value is 0.984.

On to `Cc1ccc2nc3sc(=O)sc3nc2c1`, for which the “growth AUC” value was 1.

Turning to `CC(Cl)(Cl)C(=O)O`, the “growth AUC” value was 1.01.

Consider `CCNc1nc(NC(C)C(C)C)nc(SC)n1` (centres undefined), for which the “growth AUC” value is 0.915.

Turning to `CCCCCCCC(=O)Oc1c(I)cc(C#N)cc1I`, the “growth AUC” value was 0.951.

Regarding `COP(=S)(OC)Oc1cc(Cl)c(Br)cc1Cl`, the “growth AUC” value was 0.963.

For the molecule `C=CCN=C=S`, the “growth AUC” value was 1.02.

As to `COC(=O)c1ccccc1S(=O)(=O)NC(=O)Nc1nc(C)cc(C)n1`, the “growth AUC” value is 0.979.

In the case of `CNC(=O)O/N=C(\SC)C(=O)N(C)C`, the “growth AUC” value was 0.993.

With `CC(Cc1ccc(C(C)(C)C)cc1)CN1CCCCC1` (centres undefined), the “growth AUC” value is 0.974.

`CC1=NNC(=O)N(/N=C/c2cccnc2)C1`: the “growth AUC” value was 1.02.

For the molecule `c1ccc(-c2ccccc2)cc1`, the “growth AUC” value was 0.969.

As to `CN1CSC(=S)N(C)C1`, the “growth AUC” value was 0.976.

`COC(=O)NC(=S)Nc1ccccc1NC(=S)NC(=O)OC`: the “growth AUC” value is 0.981.

For `C=CC1(C)OC(=O)N(c2cc(Cl)cc(Cl)c2)C1=O` (centres undefined), the “growth AUC” value is 0.989.

`ClC1=C(Cl)C2(Cl)C3C4C=CC(C4)C3C1(Cl)C2(Cl)Cl` (centres undefined): the “growth AUC” value was 1.03.

Turning to `CC(C)OP(=O)(OC(C)C)SCc1ccccc1`, the “growth AUC” value is 0.964.
